Results from PubChem BioAssay (EPA / NIEHS).
The source made the active and inactive calls. The calls were made as follows: active = hit-call score of the fitted dose curve at least 0.9, where 1 is the maximum; inactive = score below 0.9.

Columns and labels:
[1] = ATG_GRE_CIS: Attagene CIS-FACTORIAL HepG2 Assay for human Glucocorticoid Response Elements (GRE) (AID 2282947); conditions: HepG2 GRE cis-reporter, Attagene multiplex mRNA; actives raise or lower the signal
How it was run: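 Read-out: fluorescent reporter-transcript fragments separated by capillary electrophoresis after RT-PCR. Transiently transfected HepG2 cells carrying cis-element-driven reporter units were dosed for 24 h; gain or loss of signal fitted against DMSO control.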

[2] = ATG_M_32_CIS: Attagene CIS-FACTORIAL HepG2 Assay for M32 Transcription Factor (Internal Marker) (AID 2282949); conditions: HepG2 Attagene cis-factorial M32 reporter, mRNA; actives raise or lower the signal;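 also: background control marker of the multiplexed CIS panel rather than a real target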
How it was run: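 Using DMSO as baseline, bidirectional curve fits were applied to reporter mRNA signals. These came from transiently transfected HepG2 cells exposed for 24 h, with RNA analysed by RT-PCR, FAM primer extension, HpaI digestion and CE.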

[3] = ATG_M_06_CIS: Attagene CIS-FACTORIAL HepG2 Assay for M06 Transcription Factor (Internal Marker) (AID 2282950); conditions: HepG2 Attagene CIS-FACTORIAL M06 internal marker reporter; actives raise or lower the signal
How it was run: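 Steps: transfect HepG2 with multiplexed cis-element reporter constructs; dose chemical 24 h; extract RNA with DNase treatment; reverse-transcribe, PCR-amplify, 6-FAM label, HpaI digest; separate fragments by capillary electrophoresis. Activity fitted both directions versus DMSO.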

[4] = molecular target: Hypoxia-inducible factor 1-alpha (Homo sapiens) (UniProt Q16665); experiment: ATG_HIF1a_CIS: Attagene CIS-FACTORIAL HepG2 Assay for human Hypoxia Inducible Factor 1 (HIF1A) (AID 2282951); conditions: HepG2 Attagene cis-factorial HIF1a reporter transcription; actives raise or lower the signal
Sequence of Hypoxia-inducible factor 1-alpha (Homo sapiens) (Q16665 whole entry, looked up): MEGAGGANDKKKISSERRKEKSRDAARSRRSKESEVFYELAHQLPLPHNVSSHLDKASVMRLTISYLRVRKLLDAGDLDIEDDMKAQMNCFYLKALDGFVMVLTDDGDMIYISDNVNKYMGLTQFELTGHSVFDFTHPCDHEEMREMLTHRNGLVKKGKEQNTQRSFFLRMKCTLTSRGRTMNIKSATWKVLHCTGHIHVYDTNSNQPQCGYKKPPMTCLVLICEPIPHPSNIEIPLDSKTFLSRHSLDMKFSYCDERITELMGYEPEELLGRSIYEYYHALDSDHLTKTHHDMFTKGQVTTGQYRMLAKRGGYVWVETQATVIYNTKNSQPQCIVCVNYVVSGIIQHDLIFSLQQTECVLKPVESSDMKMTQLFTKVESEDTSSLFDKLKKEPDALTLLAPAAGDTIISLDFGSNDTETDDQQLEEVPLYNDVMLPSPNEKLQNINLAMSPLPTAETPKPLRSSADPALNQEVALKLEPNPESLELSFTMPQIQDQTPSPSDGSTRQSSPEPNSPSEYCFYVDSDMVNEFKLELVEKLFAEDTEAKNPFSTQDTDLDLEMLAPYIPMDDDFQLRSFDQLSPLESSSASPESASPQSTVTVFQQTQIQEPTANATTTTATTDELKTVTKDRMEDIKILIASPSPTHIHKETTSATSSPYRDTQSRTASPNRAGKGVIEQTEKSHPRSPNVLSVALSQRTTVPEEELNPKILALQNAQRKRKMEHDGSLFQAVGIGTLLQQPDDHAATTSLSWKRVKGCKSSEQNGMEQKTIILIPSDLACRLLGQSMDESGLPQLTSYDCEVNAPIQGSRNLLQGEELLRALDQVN
How it was run: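 Dosed 24 h, transfected HepG2 cells yielded total RNA whose reporter transcripts were RT-PCR-amplified and sized by capillary electrophoresis using fluorescent labelling; DMSO defined baseline, with gain and loss of signal both fitted.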

[5] = molecular target: Hepatocyte nuclear factor 6 (Homo sapiens) (UniProt Q9UBC0); experiment: ATG_HNF6_CIS: Attagene CIS-FACTORIAL HepG2 Assay for human Hepatocyte Nuclear Factor 6 (HNF6) (AID 2282952); conditions: HepG2 Attagene cis-factorial HNF6 reporter transcription; actives raise or lower the signal
Sequence of Hepatocyte nuclear factor 6 (Homo sapiens) (Q9UBC0 whole entry, looked up): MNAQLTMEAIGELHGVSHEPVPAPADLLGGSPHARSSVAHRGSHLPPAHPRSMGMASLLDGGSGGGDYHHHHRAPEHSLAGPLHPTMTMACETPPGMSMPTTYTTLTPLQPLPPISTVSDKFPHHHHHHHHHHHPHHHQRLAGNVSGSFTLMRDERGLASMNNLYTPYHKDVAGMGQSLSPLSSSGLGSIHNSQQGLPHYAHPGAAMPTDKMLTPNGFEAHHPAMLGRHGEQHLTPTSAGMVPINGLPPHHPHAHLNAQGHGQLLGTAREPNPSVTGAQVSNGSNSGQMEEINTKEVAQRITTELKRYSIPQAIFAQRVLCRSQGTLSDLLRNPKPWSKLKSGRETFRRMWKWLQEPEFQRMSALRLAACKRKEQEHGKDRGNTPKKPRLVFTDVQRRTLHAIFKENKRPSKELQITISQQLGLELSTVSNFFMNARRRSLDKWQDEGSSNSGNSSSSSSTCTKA
How it was run: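 Activity values derive from bidirectional fitting against DMSO of reporter mRNA levels, measured by capillary electrophoresis of labelled RT-PCR products from HepG2 cells exposed 24 h.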

[6] = molecular target: Heat shock factor protein 1 (Homo sapiens) (UniProt Q00613); experiment: ATG_HSE_CIS: Attagene CIS-FACTORIAL HepG2 Assay for human Heat Shock Transcription Factor 1 (HSE) (AID 2282953); conditions: HepG2 HSE cis-reporter, Attagene RNA transcription; actives raise or lower the signal
Sequence of Heat shock factor protein 1 (Homo sapiens) (Q00613 whole entry, looked up, the tested form may be a part): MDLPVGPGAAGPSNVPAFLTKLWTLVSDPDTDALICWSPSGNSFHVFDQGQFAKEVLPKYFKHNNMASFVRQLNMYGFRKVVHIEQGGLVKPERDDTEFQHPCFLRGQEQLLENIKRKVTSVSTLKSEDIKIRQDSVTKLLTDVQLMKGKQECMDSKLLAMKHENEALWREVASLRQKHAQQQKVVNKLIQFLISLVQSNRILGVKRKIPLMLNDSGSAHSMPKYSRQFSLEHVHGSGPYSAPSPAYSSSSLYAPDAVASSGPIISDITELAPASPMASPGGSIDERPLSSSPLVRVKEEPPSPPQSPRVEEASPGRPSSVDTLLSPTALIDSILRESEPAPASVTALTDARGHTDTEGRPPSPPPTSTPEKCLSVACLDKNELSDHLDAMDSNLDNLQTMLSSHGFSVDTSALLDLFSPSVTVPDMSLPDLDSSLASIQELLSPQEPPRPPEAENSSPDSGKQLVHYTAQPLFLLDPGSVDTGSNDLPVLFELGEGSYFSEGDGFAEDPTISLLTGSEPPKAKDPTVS
How it was run: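 Cells were transfected with cis-element-driven reporter constructs, dosed for 24 h, then total RNA was reverse-transcribed and reporter cDNA amplified, FAM-labelled and digested with HpaI. Fragments were resolved by capillary electrophoresis; gain or loss was fitted against DMSO.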

[7] = ATG_MRE_CIS: Attagene CIS-FACTORIAL HepG2 Assay for human Metal Responsive Element (MRE) (AID 2282954); conditions: HepG2 MRE cis-reporter transcription, Attagene multiplex; actives raise or lower the signal
How it was run: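 RT-PCR/capillary electrophoresis readout of reporter mRNA, 24 h post-dosing, in HepG2 cells transfected with multiplexed cis-regulated reporter constructs. Gain or loss of signal fitted bidirectionally against DMSO baseline.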

[8] = ATG_PBREM_CIS: Attagene CIS-FACTORIAL HepG2 Assay for human Phenobarbital-responsive Enhancer Module (PBREM) (AID 2282955); conditions: HepG2 PBREM cis-reporter, Attagene multiplexed transcription; actives raise or lower the signal
How it was run: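 Transfected liver-derived HepG2 cells exposed 24 h; PBREM reporter transcript quantified via RT-PCR and capillary electrophoresis, with activity in either direction referenced to DMSO.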

[9] = molecular target: Paired box protein Pax-6 (Homo sapiens) (UniProt P26367); experiment: ATG_Pax6_CIS: Attagene CIS-FACTORIAL HepG2 Assay for human Paired Box 6 (PAX6) (AID 2282956); conditions: HepG2 CIS-FACTORIAL PAX6 reporter transcription, RNA readout; actives raise or lower the signal
Sequence of Paired box protein Pax-6 (Homo sapiens) (P26367 whole entry, looked up): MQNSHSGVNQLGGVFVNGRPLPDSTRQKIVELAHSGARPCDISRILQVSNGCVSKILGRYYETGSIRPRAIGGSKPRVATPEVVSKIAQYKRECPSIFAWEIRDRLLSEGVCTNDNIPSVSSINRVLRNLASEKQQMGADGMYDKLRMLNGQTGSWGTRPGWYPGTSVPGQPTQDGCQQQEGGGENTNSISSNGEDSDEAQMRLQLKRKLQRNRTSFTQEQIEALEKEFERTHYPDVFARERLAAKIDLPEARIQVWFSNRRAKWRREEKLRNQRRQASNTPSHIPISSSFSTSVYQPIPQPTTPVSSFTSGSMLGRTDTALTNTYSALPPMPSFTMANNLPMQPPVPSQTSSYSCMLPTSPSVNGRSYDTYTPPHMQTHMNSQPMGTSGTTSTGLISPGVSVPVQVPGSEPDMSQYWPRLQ
How it was run: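 Read-out is reporter transcript level, measured by RT-PCR with fluorescent primer extension and capillary electrophoresis after 24 h dosing of transfected HepG2 cells. Activity in either direction fitted relative to DMSO control.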

[10] = ATG_PXRE_CIS: Attagene CIS-FACTORIAL HepG2 Assay for human Pregnane X Receptor Element (PXRE) (AID 2282957); conditions: HepG2 Attagene CIS-FACTORIAL PXRE reporter, mRNA; actives raise or lower the signal
How it was run: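 Fluorescent capillary electrophoresis of amplified reporter cDNA gave the signal, collected 24 h after dosing HepG2 cells that held transfected cis-element reporter constructs.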

[11] = ATG_PPRE_CIS: Attagene CIS-FACTORIAL HepG2 Assay for human Peroxisome Proliferator-activated Response Element (PPRE) (AID 2282958); conditions: HepG2 PPRE cis-element reporter, Attagene transcription factor profiling; actives raise or lower the signal
How it was run: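 Measured endpoint: PPRE-controlled reporter mRNA, detected by RT-PCR and capillary electrophoresis fluorescence, from transiently transfected HepG2 cells 24 h after dosing. Curves fitted in both directions using DMSO baseline.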

[12] = ATG_RORE_CIS: Attagene CIS-FACTORIAL HepG2 Assay for human RAR-related Orphan Receptor Element (RORE) (AID 2282959); conditions: HepG2 Attagene cis-factorial RORE reporter, mRNA; actives raise or lower the signal
How it was run: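 Transiently transfected HepG2 reporter cells were treated 24 h. Reporter transcripts were detected by RT-PCR and capillary electrophoresis, with bidirectional fitting against DMSO.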

[13] = ATG_Sox_CIS: Attagene CIS-FACTORIAL HepG2 Assay for human SRY-box transcription factor (SOX) (AID 2282960); conditions: HepG2 Attagene cis-factorial SOX reporter, mRNA; actives raise or lower the signal
How it was run: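 Gain- or loss-of-signal endpoint, fitted bidirectionally with DMSO as negative control. Based on reporter mRNA from transfected HepG2 cells harvested 24 h post-treatment and quantified via RT-PCR and capillary electrophoresis.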

[14] = molecular target: Transcription factor Sp1 (Homo sapiens) (UniProt P08047); experiment: ATG_Sp1_CIS: Attagene CIS-FACTORIAL HepG2 Assay for human Specificity Protein 1 (Sp1) (AID 2282961); conditions: HepG2 Sp1 cis-reporter transcription, actives raise or lower the signal
Sequence of Transcription factor Sp1 (Homo sapiens) (P08047 whole entry, looked up, the tested form may be a part): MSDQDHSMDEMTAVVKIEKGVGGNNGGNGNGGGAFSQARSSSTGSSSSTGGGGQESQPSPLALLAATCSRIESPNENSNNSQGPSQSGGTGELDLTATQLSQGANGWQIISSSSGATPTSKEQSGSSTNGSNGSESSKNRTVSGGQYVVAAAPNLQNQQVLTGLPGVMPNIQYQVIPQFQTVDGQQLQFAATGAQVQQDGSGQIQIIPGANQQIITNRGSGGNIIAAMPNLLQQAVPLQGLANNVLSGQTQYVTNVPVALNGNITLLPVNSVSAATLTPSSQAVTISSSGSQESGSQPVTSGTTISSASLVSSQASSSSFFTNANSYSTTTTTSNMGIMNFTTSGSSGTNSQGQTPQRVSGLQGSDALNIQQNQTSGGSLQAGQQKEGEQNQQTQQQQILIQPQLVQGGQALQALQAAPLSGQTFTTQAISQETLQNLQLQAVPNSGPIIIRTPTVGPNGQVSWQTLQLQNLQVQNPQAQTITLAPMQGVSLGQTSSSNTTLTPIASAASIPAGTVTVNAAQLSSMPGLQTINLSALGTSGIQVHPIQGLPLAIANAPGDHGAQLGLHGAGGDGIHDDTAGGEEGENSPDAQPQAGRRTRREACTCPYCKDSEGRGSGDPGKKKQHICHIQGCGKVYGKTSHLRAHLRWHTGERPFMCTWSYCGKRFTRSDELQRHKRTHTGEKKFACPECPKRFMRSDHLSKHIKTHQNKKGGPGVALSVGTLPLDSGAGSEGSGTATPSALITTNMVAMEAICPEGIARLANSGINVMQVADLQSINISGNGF
How it was run: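 Endpoint reflects endogenous Sp1 transcriptional activity, not an exogenous fusion protein: HepG2 cells with transfected cis-regulated reporters, 24 h dosing, RT-PCR/capillary electrophoresis mRNA read-out, DMSO-normalised bidirectional fit.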

[15] = ATG_SREBP_CIS: Attagene CIS-FACTORIAL HepG2 Assay for human Sterol Regulatory Element Binding (SREBP) (AID 2282962); conditions: HepG2 Attagene cis-factorial SREBP reporter, mRNA; actives raise or lower the signal
How it was run: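 Endogenous SREBP activity read as cis-element-driven reporter transcript in transiently transfected HepG2, 24 h post-dosing; quantified via RT-PCR plus capillary electrophoresis of fluorescent fragments. Gain or loss of signal fitted relative to DMSO baseline.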

[16] = molecular target: Signal transducer and activator of transcription 3 (Homo sapiens) (UniProt P40763); experiment: ATG_STAT3_CIS: Attagene CIS-FACTORIAL HepG2 Assay for human Signal Transducer and Activator of Transcription 3 (STAT3) (AID 2282963); conditions: HepG2, Attagene cis-factorial STAT3 reporter transcription; actives raise or lower the signal
Sequence of Signal transducer and activator of transcription 3 (Homo sapiens) (P40763 whole entry, looked up, the tested form may be a part): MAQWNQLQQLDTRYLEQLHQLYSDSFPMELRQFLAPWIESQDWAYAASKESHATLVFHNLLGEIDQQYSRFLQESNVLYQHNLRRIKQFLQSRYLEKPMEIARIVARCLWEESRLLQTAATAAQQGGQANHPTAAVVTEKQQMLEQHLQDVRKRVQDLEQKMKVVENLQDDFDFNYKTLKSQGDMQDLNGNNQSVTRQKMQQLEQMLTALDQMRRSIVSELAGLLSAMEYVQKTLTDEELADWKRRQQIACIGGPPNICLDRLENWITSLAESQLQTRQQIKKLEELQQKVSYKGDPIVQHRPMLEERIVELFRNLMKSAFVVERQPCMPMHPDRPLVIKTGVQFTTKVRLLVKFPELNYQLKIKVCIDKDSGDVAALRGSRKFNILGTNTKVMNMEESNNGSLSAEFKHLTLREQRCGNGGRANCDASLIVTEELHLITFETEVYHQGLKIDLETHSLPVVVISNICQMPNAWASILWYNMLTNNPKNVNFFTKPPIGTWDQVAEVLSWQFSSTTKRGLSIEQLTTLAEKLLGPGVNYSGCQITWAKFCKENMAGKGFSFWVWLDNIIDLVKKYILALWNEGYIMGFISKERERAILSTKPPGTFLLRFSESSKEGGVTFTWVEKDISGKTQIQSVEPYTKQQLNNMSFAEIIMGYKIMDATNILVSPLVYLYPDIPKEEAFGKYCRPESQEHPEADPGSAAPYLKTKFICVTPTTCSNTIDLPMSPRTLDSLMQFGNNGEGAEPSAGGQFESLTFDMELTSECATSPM
How it was run: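 Readout: fluorescent reporter mRNA fragments resolved by capillary electrophoresis. Setup: HepG2 transfected with MRTUs reporting endogenous transcription-factor activity, dosed 24 h. Gain or loss of signal fitted bidirectionally against DMSO control.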

[17] = ATG_TA_CIS: Attagene CIS-FACTORIAL HepG2 Assay for human TA Basal Promoter (AID 2282964); conditions: HepG2 Attagene CIS-factorial TA basal promoter reporter; actives raise or lower the signal
How it was run: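 Steps: transfect HepG2 with MRTUs; dose 24 h; isolate RNA, DNase-treat, reverse-transcribe; PCR and FAM-label reporter cDNA; digest with HpaI 2h at 37 C; run capillary electrophoresis. Activity fitted both directions against DMSO.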

[18] = ATG_TCF_b_cat_CIS: Attagene CIS-FACTORIAL HepG2 Assay for human T-Cell-Factor with beta-catenin (TCF/b-cat) (AID 2282965); conditions: HepG2 TCF/beta-catenin cis-reporter transcription, actives raise or lower the signal
How it was run: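 HepG2, transient MRTU transfection, cis-element-driven reporters (endogenous TFs). 24 h compound exposure. Readout: reporter mRNA by RT-PCR + 6-FAM primer extension, HpaI digest, capillary electrophoresis. Gain/loss fit vs DMSO baseline.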

## COC(=O)c1cc(Cl)ccc1[N+](=O)[O-]
[1]
  outcome: inactive
[2]
  outcome: inactive
[3]
  outcome: inactive
[4]
  outcome: inactive
[5]
  outcome: inactive
[6]
  outcome: inactive
[7]
  outcome: inactive
[8]
  outcome: inactive
[9]
  outcome: inactive
[10]
  AC50: 76.1 µM (active)
[11]
  outcome: inactive
[12]
  outcome: inactive
[13]
  outcome: inactive
[14]
  outcome: inactive
[15]
  outcome: inactive
[16]
  outcome: inactive
[17]
  outcome: inactive
[18]
  outcome: inactive

## [Cl][Nd]([Cl])[Cl]
[1]
  outcome: inactive
[3]
  outcome: inactive
[5]
  outcome: inactive
[6]
  outcome: inactive
[7]
  outcome: inactive
[8]
  outcome: inactive
[9]
  outcome: inactive
[10]
  outcome: inactive
[11]
  outcome: inactive
[12]
  outcome: inactive
[13]
  outcome: inactive
[14]
  outcome: inactive
[15]
  outcome: inactive
[16]
  outcome: inactive
[17]
  outcome: inactive
[18]
  outcome: inactive

## N=c1ccn2c(n1)O[C@H]1[C@H](O)[C@@H](CO)O[C@H]12
[1]
  outcome: inactive
[2]
  outcome: inactive
[3]
  outcome: inactive
[5]
  outcome: inactive
[6]
  outcome: inactive
[7]
  outcome: inactive
[9]
  outcome: inactive
[10]
  outcome: inactive
[12]
  outcome: inactive
[13]
  outcome: inactive
[14]
  outcome: inactive
[15]
  outcome: inactive
[16]
  outcome: inactive
[17]
  outcome: inactive
[18]
  outcome: inactive
